The results in this text go back to PubChem BioAssay (EPA / NIEHS).

Calls of active or inactive are those of the source. Rule for the calls: active = hit-call score of the fitted dose curve at least 0.9, where 1 is the maximum; inactive = score below 0.9.

One assay in a line: CCTE_Padilla_ZF_Score.Living: CCTE's 144 Hour Post-fertilization zebrafish Assay Score for Viability, Padilla Lab (AID 2284410).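 Note: larval death at 6 dpf judged by absent heartbeat or coagulation.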 In outline: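 Wild-type zebrafish embryos were exposed singly from 6–8 hpf in sealed wells of Hanks' solution at 26C, then rinsed at 5 dpf. At 6 dpf, blinded assessors scored mortality (no heartbeat or coagulation) by stereomicroscopy, fitted against DMSO.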
Consider `O=C(O)C(F)(F)C(F)(F)C(F)(F)C(F)(F)C(F)(F)C(F)(F)C(F)(F)C(F)F`, for which the molecule was called inactive.

For the molecule `C=C(F)C(=O)OC(C(F)(F)F)C(F)(F)F`, the result was inactive.

In the case of `OCC(F)(OC(F)(F)C(F)(OC(F)(F)C(F)(F)C(F)(F)F)C(F)(F)F)C(F)(F)F` (configuration not stated), the AC50 was 35.4 µM (active).

On to `O=S(=O)(O)C(F)(F)C(F)(F)OC(F)(F)C(F)(F)F`, for which the outcome was inactive.

For the molecule `C=C(C)C(=O)OCCC(F)(F)C(F)(F)C(F)(F)C(F)(F)C(F)(F)C(F)(F)C(F)(F)C(F)(F)F`, the outcome was inactive.

Turning to `O=C(O)C(F)(F)OC(F)(F)C(F)(F)OC(F)(F)C(F)(F)C(F)(F)C(F)(F)F`, the AC50 is 81.2 µM (active).

A short description of another assay: CCTE_Padilla_ZF_Score.General: CCTE's 144 Hour Post-fertilization zebrafish Assay Score for General Malformation, Padilla Lab (AID 2284411). In outline:
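Wild-type zebrafish embryos were plated singly at 6-8 hpf in 10% Hanks' and exposed in sealed wells at 26C until rinsed on 5 dpf. At 6 dpf two blinded assessors scored mortality, hatching and malformations by stereomicroscopy; gain-of-signal versus DMSO.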
Take `CC1=CC(C)C(C=O)C(C)C1` (configuration not stated) (tested in a mixture with another compound): the outcome was inactive.

Regarding `O=C(O)C(F)(F)C(F)(F)C(F)(F)C(F)(F)C(F)(F)C(F)(F)C(F)(F)C(F)F`, the molecule was called inactive.

In the case of `CCOC(=O)C=Cc1ccccc1`, the outcome was inactive.

`C=C(F)C(=O)OC(C(F)(F)F)C(F)(F)F`: the outcome was inactive.

For the molecule `CCCCCCCCCCCCS`, the molecule was classed as inactive.

For `C=C1CC[C@H]2O[C@]2(C)CC[C@@H]2[C@@H]1CC2(C)C`, the AC50 is 65.4 µM (active).

With `CCCCCCCCCC(=O)OCC`, the molecule was called inactive.

For `CCOC(=O)CCCCCCCCC(=O)OCC`, the outcome was inactive.

On to `CC(=O)CCC=C(C)CCC=C(C)C`, for which the molecule was classed as inactive.

As to `CCC(=O)OC/C=C(\C)CCC=C(C)C`, the AC50 is 27.3 µM (active).

Turning to `OCC(F)(OC(F)(F)C(F)(OC(F)(F)C(F)(F)C(F)(F)F)C(F)(F)F)C(F)(F)F` (configuration not stated), the molecule was classed as inactive.

Take `O=S(=O)(O)C(F)(F)C(F)(F)OC(F)(F)C(F)(F)F`: the outcome was inactive.

Turning to `C=C(C)C(=O)OCCC(F)(F)C(F)(F)C(F)(F)C(F)(F)C(F)(F)C(F)(F)C(F)(F)C(F)(F)F`, the result was inactive.

For `O=C(O)C(F)(F)OC(F)(F)C(F)(F)OC(F)(F)C(F)(F)C(F)(F)C(F)(F)F`, the AC50 is 81.3 µM (active).

The next assay can be described thus: CCTE_Padilla_ZF_Score.Tail: CCTE's 144 Hour Post-fertilization zebrafish Assay Score for Tail Malformation, Padilla Lab (AID 2284414). The procedure, abridged:
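Wild-type zebrafish embryos, one per well in 200 uL 10% Hanks', dosed at 6-8 hpf, sealed, and kept at 26 C on a 14:10 h light cycle. Chemical was rinsed out at 5 dpf. Blinded brightfield scoring of tail defects followed at 6 dpf.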
For `O=C(O)C(F)(F)C(F)(F)C(F)(F)C(F)(F)C(F)(F)C(F)(F)C(F)(F)C(F)F`, the call was inactive.

`C=C(F)C(=O)OC(C(F)(F)F)C(F)(F)F`: the outcome was inactive.

As for `OCC(F)(OC(F)(F)C(F)(OC(F)(F)C(F)(F)C(F)(F)F)C(F)(F)F)C(F)(F)F` (configuration not stated), the result was inactive.

Turning to `O=S(=O)(O)C(F)(F)C(F)(F)OC(F)(F)C(F)(F)F`, the molecule was called inactive.

On to `C=C(C)C(=O)OCCC(F)(F)C(F)(F)C(F)(F)C(F)(F)C(F)(F)C(F)(F)C(F)(F)C(F)(F)F`, for which the outcome was inactive.

As for `O=C(O)C(F)(F)OC(F)(F)C(F)(F)OC(F)(F)C(F)(F)C(F)(F)C(F)(F)F`, the result was inactive.

The nature of a further assay: CCTE_Padilla_ZF_Score.Blood_pooling: CCTE's 144 Hour Post-fertilization zebrafish Assay Score for Blood Pooling, Padilla Lab (AID 2284415). The procedure, abridged:
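Wild-type outbred zebrafish embryos, one per well in 10% Hanks', exposed from 6–8 hpf in sealed plates at 26C on 14:10 h light:dark, rinsed at 5 dpf. Blinded stereomicroscope scoring of blood pooling at 6 dpf; gain-of-signal versus DMSO.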
On to `O=C(O)C(F)(F)C(F)(F)C(F)(F)C(F)(F)C(F)(F)C(F)(F)C(F)(F)C(F)F`, for which the result was inactive.

With `C=C(F)C(=O)OC(C(F)(F)F)C(F)(F)F`, the call was inactive.

As for `OCC(F)(OC(F)(F)C(F)(OC(F)(F)C(F)(F)C(F)(F)F)C(F)(F)F)C(F)(F)F` (configuration not stated), the call was inactive.

As to `O=S(=O)(O)C(F)(F)C(F)(F)OC(F)(F)C(F)(F)F`, the call was inactive.

On to `C=C(C)C(=O)OCCC(F)(F)C(F)(F)C(F)(F)C(F)(F)C(F)(F)C(F)(F)C(F)(F)C(F)(F)F`, for which the molecule was classed as inactive.

On to `O=C(O)C(F)(F)OC(F)(F)C(F)(F)OC(F)(F)C(F)(F)C(F)(F)C(F)(F)F`, for which the molecule was called inactive.
